Source: PubChem BioAssay
VDR inh: inhibitors of human vitamin D receptor; Potency, µM, for inactives: max response, negative = inhibition, actives largely listed as inhibitors; P11473; AID 504847; 400,000 tested, 0.93% active; VDR-SRC2-3 peptide fluorescence polarization, 2 h
Target sequence (P11473 whole entry, looked up): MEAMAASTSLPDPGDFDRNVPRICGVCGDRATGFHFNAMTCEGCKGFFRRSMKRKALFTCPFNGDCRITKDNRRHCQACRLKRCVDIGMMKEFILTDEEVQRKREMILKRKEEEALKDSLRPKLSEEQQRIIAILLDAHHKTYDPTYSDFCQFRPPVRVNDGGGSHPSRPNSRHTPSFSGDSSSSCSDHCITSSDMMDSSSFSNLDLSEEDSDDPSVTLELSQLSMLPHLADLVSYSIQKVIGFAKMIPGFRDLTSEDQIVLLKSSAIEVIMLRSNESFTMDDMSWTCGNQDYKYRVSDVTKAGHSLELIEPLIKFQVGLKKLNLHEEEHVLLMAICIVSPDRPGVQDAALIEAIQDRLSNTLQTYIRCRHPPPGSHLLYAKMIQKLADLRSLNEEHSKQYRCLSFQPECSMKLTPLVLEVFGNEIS
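Signal is fluorescence polarization, reporting how far test compounds block the interaction of VDR with the SRC2-3 coregulator peptide after a 2 h room-temperature incubation.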
RGS12 GoLoco inh: RGS12 GoLoco-Gai1 interaction inhibition | P63096 | Gai1:RGS12 GoLoco peptide FP, rhodamine, 10 min | Potency, µM (highest dose often 61.6 µM), for the others: at the top dose activity, negative = inhibition, most hits filed as inhibitors | 230,000 tested, 0.44% active | AID 880; active = well fitted inhibition curve with a large enough effect, not every such curve was filed as active; inactive = no such curve, though single readings can be large or run the other way; note: nearly all actives have a fitted effect of over 30% in size
GCN5L2 inh: inhibitors of human GCN5L2 histone acetyltransferase; Q92830; GCN5L2 HAT assay, ThioGlo1 CoA-SH fluorescence; Potency, µM (series often up to 58.9 µM), without a hit: at the highest dose activity change, negative = inhibition, actives largely listed as inhibitors; 390,000 tested, 0.21% active; AID 504327
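Compounds, pin-transferred from DMSO stocks, meet 20nM GCN5L2 for 15 min before the reaction begins with H3(1-25) peptide (75uM) and acetyl-CoA (70uM). Thiol-reactive ThioGlo1 reports CoA release over 20 min at room temperature.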
TRb-SRC2 inh: TRbeta-SRC2 interaction inhibition; P10828; TRbeta-SRC2 peptide binding, fluorescence polarization; receptor liganded with 1 µM T3; Potency, µM (doses to about 106 µM), inactives show top-dose activity change, negative = inhibition, actives largely listed as inhibitors; 280,000 tested, 0.065% active; AID 1469;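 note: plate controls were bound peptide for no effect and peptide without receptor for full effect; nearly all actives have a fitted effect of over 50% in size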
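Read-out is fluorescence polarization (555 nm excitation, 632 nm emission) of a Texas Red SRC2 coactivator peptide; loss of signal reflects blocked binding to human TRb ligand-binding domain in the presence of 1 uM T3.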
TR SRC2 fluor cs: alters Texas Red total fluorescence, flagging assay interference. TRb/SRC2 Texas Red total fluorescence interference. Potency, µM (highest dose often 106 µM), inactives show at the top dose fluorescence change, negative = quenching. 280,000 tested, 0.29% active. AID 1479; active = well fitted curve in either direction with a large enough effect; inconclusive = small, poorly fitted or top-dose-only effect
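Human TRβ ligand-binding domain (0.6 uM) and Texas Red SRC2 peptide (20 nM) in Tris buffer with 1 uM T3 and 5% DMSO were incubated with pinned compound for 5 hr at ambient temperature. Total fluorescence was computed as S + 2P (555/632 nm).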
An asterisk follows results filed as active; ? = inconclusive; nt = not tested or not shown; ! = not confirmed by another sample; [ ] = remark or other dose. Most compounds without a hit are left out; they make up all but 1.2% or so of the library. Unless noted, calls come from the whole dose curve; as a rule, active = well fitted curve in the direction sought with a large enough effect; inconclusive = small, poorly fitted or top-dose-only effect, or another doubt; inactive = no such curve, though single readings can be large; an effect the other way counts as inactive or inconclusive. Unless noted, % is set by controls: 0 for no effect and ±100 for the full control effect; potency is the fitted concentration of half-maximal effect.

SMILES	VDR inh	RGS12 GoLoco inh	GCN5L2 inh	TRb-SRC2 inh	TR SRC2 fluor cs
O=C1NC(=O)N(c2ccccc2F)C(=O)/C1=C/c1ccc(Oc2ccc([N+](=O)[O-])cn2)cc1	79.4µM*	-14.4%	-8.8%	1.4%	-1.1%
FC(F)(F)c1ccc(OCCCOc2c(Cl)cc(OCC=C(Cl)Cl)cc2Cl)nc1	nt	nt	nt	-2.5%[201 µM]	0.4%[201 µM]
CCOC(=O)c1c(N)n(CCCOC(=O)c2ccco2)c2nc3ccccc3nc12	-8.8%	14.1%	-9.1%	1.1%	-5.2%
CC(C)CCNC(=O)c1c(N)n(Cc2ccc3c(c2)OCO3)c2nc3ccccc3nc12	89.1µM*	8.1%	-17.0%	?	0.0%
c1nc[n]([Sn]([CH]2CCCCC2)([CH]2CCCCC2)[CH]2CCCCC2)n1	50.1µM*	nt	0.6%	-8.0%	-0.1%
O=C(c1cccc(C(F)(F)F)c1)C1CCCN(Cc2ncc[nH]2)C1 (stereo not given)	8.1%	0.0%	0.159µM*	-10.6%[53 µM]	-1.4%[53 µM]
CCCN1CCc2cccc3c2[C@H]1Cc1ccc(O)c(O)c1-3	7.94µM*!	nt	-12.6%	nt	nt
CCOC(=O)C(C)OC(=O)c1cc(Oc2ccc(C(F)(F)F)cc2Cl)ccc1[N+](=O)[O-] (stereo not given)	nt	nt	nt	-5.7%[201 µM]	-0.5%[201 µM]
COc1ccc(OC)c(N2C(=O)/C(=C/c3ccco3)C(=O)NC2=S)c1	?	nt	12.6µM*	nt	nt
CC(C)CN(CC(C)C)c1ccc(C=C2C(=O)NC(=S)NC2=O)cc1[N+](=O)[O-]	35.5µM*	138.8%	?	-3.5%	-1.2%
CCN(CC)c1ccc(C=C2C(=O)NC(=S)NC2=O)cc1	?	285.0%	-22.4%	-6.9%	2.1%
COC(=O)c1ccccc1CS(=O)(=O)NC(=O)Nc1nc(OC)cc(OC)n1	nt	nt	nt	1.8%[201 µM]	-0.7%[201 µM]
Cc1ccc2c(c1)=C/C(=C\c1c(O)[nH]c(=S)[nH]c1=O)C(=O)N=2	nt	-9.0%	-25.7%	1.9%	-0.9%
COc1cccc2c1C(=O)c1c(O)c3c(c(O)c1C2=O)C[C@](O)(/C(C)=N\O)C[C@@H]3O[C@H]1C[C@H](N)[C@@H](O)[C@H](C)O1	nt	0.631µM*	nt	nt	nt
CNc1cc(Cl)c2nonc2c1[N+](=O)[O-]	35.5µM*	-26.5%	?	1.8%	-4.3%
Nc1nc(/C(=C/CC(=O)O)C(=O)NC2C(=O)N3C(C(=O)O)=CCSC23)cs1 (stereo not given)	50.1µM*	-8.6%	9.7%	-1.9%	-1.4%
CCCCCn1c(NC(=O)c2ccco2)c(C(=O)OCC)c2nc3ccccc3nc21	5.01µM*	21.2%	-4.4%	-20.4%	-0.2%
CN1CC=C2C(C#N)=C(N)C(C#N)(C#N)C(c3ccncc3)C2C1 (stereo not given)	-6.4%	25.1µM*	-25.0%	-23.6%	12.1%
CC1=C(C(=O)O)N2C(=O)[C@@H](NC(=O)CCCC(=O)O)[C@H]2SC1	-19.7%	-3.5%	-8.7%	-5.3%	0.3%
C=CC1(C)OC(=O)N(c2cc(Cl)cc(Cl)c2)C1=O (stereo not given)	nt	nt	nt	-4.9%[201 µM]	-1.4%[201 µM]
CS(=O)(=O)c1cc(C(F)(F)F)ccc1C(=O)c1cnoc1C1CC1	nt	nt	nt	0.6%[201 µM]	-12.6%[201 µM]
[CH3][Hg][Cl]	nt	25.1µM*	nt	-4.5%	-3.6%
Cc1ccc(-n2sc3ccccc3c2=O)cc1	3.16µM*	10µM*	7.08µM*	-5.3%	-0.9%
O=C(Oc1ccc(Cl)cc1)N1CCOCC1	79.4µM*	nt	0.8%	nt	nt
CN(C)C1C(=O)C(C(N)=O)=C(O)[C@@]2(O)C(=O)C3=C(O)c4c(O)cccc4[C@@](C)(O)C3CC12 (stereo not given in full)	nt	35.5µM*	-3.1%	-0.1%	?
SMILES	VDR inh	RGS12 GoLoco inh	GCN5L2 inh	TRb-SRC2 inh	TR SRC2 fluor cs
CC(C)OC(=O)C(O)(c1ccc(Br)cc1)c1ccc(Br)cc1	nt	nt	nt	2.9%[201 µM]	0.5%[201 µM]
CCC(C)c1cc([N+](=O)[O-])cc([N+](=O)[O-])c1O (stereo not given)	nt	nt	nt	6.1%[201 µM]	-5.8%[201 µM]
O=C1NC(=O)C(Nc2ccc(Cl)c(Cl)c2)C(=O)N1	39.8µM*	nt	nt	nt	nt
Nc1nc(N)nc(N)n1	nt	nt	nt	1.5%[201 µM]	-3.9%[201 µM]
CC[C@H](C)/C=C(C)/C=C/C1=CC2=C(Cl)C(=O)[C@@](C)(OC(C)=O)C(=O)C2=CO1	39.8µM*	nt	nt	nt	nt
CCOP(=O)(OCC)Oc1nc(Cl)c(Cl)cc1Cl	nt	nt	nt	-3.2%[201 µM]	-0.2%[201 µM]
C=CCN1CCc2cccc3c2C1Cc1ccc(O)c(O)c1-3 (stereo not given)	?	11.5%	-4.2%	-2.4%	?
COP(=S)(OC)Oc1c(Cl)cc(C)cc1Cl	nt	nt	nt	11.2%[201 µM]	1.8%[201 µM]
O=C1NC(=S)N(c2ccc(F)cc2)C(=O)/C1=C/c1ccco1	nt	nt	5.62µM*	nt	nt
C1CC[CH]([Sn]([CH]2CCCCC2)[CH]2CCCCC2)CC1	nt	nt	nt	7.0%[201 µM]	0.9%[201 µM]
COCCCn1c(N)c(C(=O)OCCOC)c2nc3ccccc3nc21	-2.6%	7.7%	?	-28.8%	-4.0%
COc1cccc(C(=O)NN(C(=O)c2cc(C)cc(C)c2)C(C)(C)C)c1C	nt	nt	nt	-0.2%[201 µM]	3.0%[201 µM]
CCOS(C)(=O)=O	13.7%	22.4µM*	-9.3%	-1.2%	-1.0%
COc1cc(N2CCOCC2)ccc1C=C1C(=O)NC(=O)NC1=O	-13.3%	7.5%	-11.8%	-20.7%[53 µM]	31.6µM*[quencher]
O=C1NC(=S)N(c2ccc(F)cc2)C(=O)/C1=C\c1ccoc1	?	232.2%	?	12.9%	7.2%
CN1CC(CO)=C[C@H]2c3cccc4[nH]cc(c34)C[C@H]21	?	12.6µM*	-9.6%	-9.4%	2.4%
N#Cc1c[nH]cc1-c1cccc2c1OC(F)(F)O2	nt	nt	nt	0.1%[201 µM]	-7.9%[201 µM]
C/C(=N\Nc1ccccc1)c1c(O)n(Cc2ccccc2)c(=O)[nH]c1=O	-27.9%	3.3%	-14.2%	-16.5%[53 µM]	0.0708µM*[quencher]
Cc1ccc2c(c1)=NC(=O)/C(=C/c1c(O)[nH]c(=O)[nH]c1=O)C=2	79.4µM*	19.8%	19.6%	5.5%	-0.4%
COC(=O)[C@]1(C)CC[C@@]2(C)CC[C@@]3(C)C4=CC=C5C(=CC(=O)C(O)=C5C)[C@@]4(C)CC[C@@]3(C)C2C1 (stereo not given in full)	3.16µM*	-3.4%	-16.5%	-1.7%	1.0%
COc1cnc(OC)n2nc(NS(=O)(=O)c3c(OCC(F)F)cccc3C(F)(F)F)nc12	nt	nt	nt	-6.1%[201 µM]	-11.1%[201 µM]
CN(C)[C@@H]1C(=O)C(C(N)=O)=C(O)[C@]2(O)C(=O)C3=C(O)c4c(O)ccc(Cl)c4[C@](C)(O)[C@H]3C[C@@H]12	?	0.5%[21.6 µM]	-18.5%[21.4 µM]	-0.4%[53 µM]	0.7%[53 µM]
